Experimental data as given in PubChem BioAssay AID1240 (Sanford-Burnham Center for Chemical Genomics, 2008).
The whole screen tested about 50,000 compounds, of which about 800 (1.6%) showed an effect of 50% or more. Only a selection was taken, and strong results are over-represented in it overall.

molecular target: Bcl-2-like protein 10 (Homo sapiens) (UniProt Q9HD36); test: TR3 peptide-Bcl-B binding displacers, biochemical primary FP assay, phenotype converters (AID 1240); details: GST-Bcl-B / FITC-TR3 peptide fluorescence polarization; stronger effect = higher value; compound at 3.75 mg/L;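 further: 0% = Bcl-B with tracer peptide and DMSO and 100% = tracer peptide lacking Bcl-B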
Sequence (Q9HD36 whole entry, looked up): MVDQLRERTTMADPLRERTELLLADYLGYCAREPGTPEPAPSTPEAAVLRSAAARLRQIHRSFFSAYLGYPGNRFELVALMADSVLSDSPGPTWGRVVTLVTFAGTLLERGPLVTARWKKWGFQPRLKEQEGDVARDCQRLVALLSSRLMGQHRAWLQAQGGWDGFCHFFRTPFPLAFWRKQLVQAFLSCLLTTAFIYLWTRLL

| SMILES | displacement [%] |
| --- | --- |
| CCOC(=O)C1=C(O)/C(=C\c2ccc(OC)cc2)N=C1C | 4.4 |
| O=C(Nc1ccc(-c2nnc(-c3ccccc3)o2)cc1)c1cccs1 | 15.3 |
| COc1cccc(NC(=O)c2cc(Cl)ccc2Cl)c1 | 11.1 |
| C=CCN1C(=O)/C(=C\c2ccc(C(=O)OC)cc2)C(C(=O)OC)=C1C | -14.5 |
| N#C/C(=C\c1cccs1)c1nc2ccccc2s1 | -12.5 |
| CC(=O)c1ccc(NC(=O)c2ccc(-c3ccc(Cl)cc3Cl)o2)cc1 | -1.3 |
| O=C1/C(=C\c2ccc(-c3ccc([N+](=O)[O-])cc3Br)o2)Sc2ccccc21 | -17.8 |
| O=C(O)CCCN1C(=O)/C(=C/c2cccc(Br)c2)SC1=S | 91.2 |
| COc1cc(-c2csc(N)n2)ccc1O | 15.6 |
| COc1ccccc1-n1c(O)c(C=Nc2ccccc2Cl)c(=O)[nH]c1=O | 1.2 |
| COc1cc(C(=S)N2CCOCC2)cc(OC)c1OC(=O)c1cccc([N+](=O)[O-])c1 | 70.4 |
| O=C(COc1ccccc1)Nc1ccc2nn(-c3ccc(Cl)cc3)nc2c1 | 6.3 |
| CSc1nc2sc3c(c2c(=O)n1Cc1ccccc1)CCN(C)C3 | -6.8 |
| COc1ccc(OC(C)C(=O)Nc2ccc(N(C)C)cc2)cc1 (configuration not stated) | 9.1 |
| COc1cc(/C=C2\C(=O)NC(=O)N(c3ccc(C)cc3)C2=O)ccc1OCc1ccccc1 | 38.6 |
| Cc1ccc(Nc2ccc([N+](=O)[O-])c3nonc23)cc1 | -2.1 |
| CC1=NN(c2ccc(C(=O)O)cc2)C(=O)/C1=C\c1ccc(O)cc1 | -50.5 |
| COCCNC(=O)c1nn2c(C(F)(F)F)cc(-c3ccc(OC)c(OC)c3)nc2c1Cl | 155 |
| COc1ccc(C2CC(c3ccc(F)cc3)=NN2c2cccc(F)c2)cc1OC (configuration not stated) | -6.2 |
| O=C(c1ccco1)N(C(=O)c1ccco1)c1cc(C(F)(F)F)ccc1Cl | -3.3 |
| Cc1ccccc1OCCn1cc(/C=C2/SC(=S)N(C)C2=O)c2ccccc21 | 11.6 |
| COc1ccc(/C=C2\N=C(c3cccc(OC)c3)OC2=O)cc1 | -1.7 |

| SMILES | displacement [%] |
| --- | --- |
| S=C1NCCOCCOCCOCCNC(=S)N2CCOCCOCCN1CCOCC2 | 14.7 |
| CCCNc1nc(OCC(F)(F)F)nc(OCC(F)(F)F)n1 | 12.4 |
| O=C1NC(=S)N(c2ccccc2)C(=O)/C1=C/c1ccc(-c2ccc([N+](=O)[O-])cc2)o1 | -1.5 |
| CCc1cc(C)cc(OCCn2cc(/C=C3/SC(=S)NC3=O)c3ccccc32)c1 | 78.8 |
| CCOC(=O)CNC1CC(C)(C)NC(C)(C)C1 | -1.2 |
| CCOc1ccc(/C=C/C(=O)c2ccc(F)cc2)cc1 | -0.4 |
| Cc1ccc(NC2C=CS(=O)(=O)C2)cc1C (configuration not stated) | 6.7 |
| C/C(=N/NC(=O)c1sc2cc(F)ccc2c1Cl)c1cccs1 | 132 |
| O=C1c2ccccc2C(=O)c2c1cc(NC1CCCCC1)c1nsnc21 | 15.8 |
| FC(F)(F)c1cccc(NC(=S)NCc2ccc3c(c2)OCO3)c1 | -6.8 |
| O=C(CSc1nc2ccccc2s1)Nc1nc2ccccc2s1 | 7.4 |
| Cc1ccc(NC(=S)NC(=O)c2ccccc2)cc1Br | 9 |
| CCC(c1ccccc1)c1nnc(NC(=O)Nc2cccc(Cl)c2)s1 (configuration not stated) | -0.8 |
| CC1=NN(C(=O)c2cccnc2)C(O)(c2ccccc2)C1 (configuration not stated) | -6.3 |
| O=C(c1cccnc1)N(Cc1ccccc1)Cc1ccccc1 | 6 |
| COc1ccc(S(=O)(=O)N(CC(=O)Nc2ccc(C)c(C)c2)c2ccc(C)cc2)cc1OC | 17.2 |
| COc1ccc(N2C(=O)C3C4C=CC(C5CC45)C3C2=O)c([N+](=O)[O-])c1 (configuration not stated) | 12.7 |
| O=C(c1ccccc1Cl)N1CCN(c2c(Cl)cccc2[N+](=O)[O-])CC1 | 8.5 |
| COC(=O)C1=C(C(=O)OC)SC(=C2C(=S)C(C)(C)N(C(=O)c3cccc(F)c3)c3ccc(OC)cc32)S1 | -7.9 |
| Cc1ccc(-c2nc3ccccc3o2)cc1NC(=O)c1ccco1 | 3.1 |
| CCN1C(=O)N(CC)C2C1N(COC(C)=O)C(=O)N2COC(C)=O (configuration not stated) | 1.5 |
| O=C1/C(=C/c2ccc(Cl)cc2Cl)SC(=S)N1C1CCS(=O)(=O)C1 (configuration not stated) | 7.1 |

| SMILES | displacement [%] |
| --- | --- |
| COc1ccc(/C=C/C(=O)NCCc2c[nH]c3ccccc23)cc1OC | -5 |
| Cc1ccc2[nH]c(O)c(N=NC(=O)c3cc4ccccc4nc3C)c2c1 | 5.5 |
| COc1cccc(/C=C/c2cc(C(F)(F)F)[nH]c(=O)n2)c1OC | 121 |
| CC(C)CNC(=O)c1cccc(NC(=O)CN2C(=O)c3ccccc3C2=O)c1 | 13.8 |
| COc1ccccc1/C=C1\C=C(c2ccc(Cl)cc2)OC1=O | 9.6 |
| O=C(Nc1nccs1)c1ccc2c(c1)OCO2 | 32.1 |
| CC(=O)N(c1ccccc1)c1c(F)c(F)c(F)c(F)c1F | -8.8 |
| Cc1cc(/C=C2/SC(=S)NC2=O)c(C)n1-c1ccccc1 | -39.7 |
| CCC1=NN2C(=N)/C(=C/c3ccc(OC)c(OC)c3)C(=O)N=C2S1 | -1.4 |
| C=CCN1C(=O)/C(=C\c2ccc(OCc3ccccc3)cc2)SC1=S | 11.4 |
| Cc1ccc(-c2csc(-c3cc4ccccc4oc3=O)n2)cc1 | 154 |
| CCOC(=O)C1=C(C)N=c2s/c(=C\c3ccc(OC)cc3)c(=O)n2C1c1ccc(OC)cc1 (configuration not stated) | -5.7 |
| Brc1ccc(Nc2nc(-c3ccncc3)nc3ccccc23)cc1 | 44.4 |
| CCOC(=O)c1ccc(N2C(=O)NC(=O)/C(=C/c3ccc(OC)c(OC)c3)C2=O)cc1 | -4.2 |
| Cc1ccc(-n2nc3cc(C)c(NC(=O)c4ccccc4)cc3n2)cc1 | -4.4 |
| COc1ccc(N2C(=O)NC(=O)/C(=C/c3ccc(-c4ccccc4[N+](=O)[O-])o3)C2=O)cc1 | -46.3 |
| Cc1ccc2nc(-c3ccc(O)cc3)sc2c1 | 12.7 |
| Cc1ccc2nsnc2c1NC(=O)c1ccc(Br)o1 | 15.6 |
| Cc1ccc(N2C(=O)NC(=O)/C(=C/c3ccc(C)c([N+](=O)[O-])c3)C2=O)cc1 | -16.7 |
| Cc1cccn2c(=O)c(/C=C3\SC(=S)N(C(C)c4ccccc4)C3=O)c(NCCCn3ccnc3)nc12 (configuration not stated) | 8.8 |
| N#C/C(=C/c1ccc(F)cc1)C(=O)Nc1cccc(Br)c1 | -19.5 |
| CCOc1cc(/C=C2/SC(=S)N(CC)C2=O)cc(Br)c1OCCOc1cccc(OC)c1 | 92.3 |

| SMILES | displacement [%] |
| --- | --- |
| O=C(O)/C=C\C(=O)Nc1ccc(C(=O)c2ccccc2)cc1 | 3.2 |
| CCC1=NN2C(=N)/C(=C/c3ccc(-c4cccc([N+](=O)[O-])c4)o3)C(=O)N=C2S1 | 124 |
| COc1ccc(C2CC(=O)C3=C(C2)Nc2ccccc2NC3c2cc(C)ccc2C)cc1 (configuration not stated) | -3.7 |
| O=C(Nc1ccccc1Br)C1CC(=O)N(c2ccccc2)C1 (configuration not stated) | 77.5 |
| CCOC(=O)C1=C(C)N=c2s/c(=C\c3cc(Br)c(O)c(OC)c3)c(=O)n2C1c1ccc(OC)c(OC)c1 (configuration not stated) | -85.1 |
| Cc1ccc(/C=C/C(=O)c2c3c(c(C)[nH]c2=O)CCCC3)cc1 | 49.3 |
| CC(O)c1cccc(NC(=O)c2nn3c(c2Cl)NC(c2ccco2)CC3C(F)(F)F)c1 (configuration not stated) | -0.1 |
| COc1ccc(-c2cc(C(F)(F)F)n3nc(C(=O)O)c(Cl)c3n2)cc1 | 3.2 |
| COc1cc(C(=O)NN2C(=O)/C(=C/c3ccc(OC)c(OC)c3)SC2=S)ccc1O | -28.1 |
| CCOc1cc(/C=C(\C#N)c2nc3ccccc3s2)ccc1O | 0 |
| O=C1S/C(=C\c2ccc(-c3ccc([N+](=O)[O-])cc3)o2)C(=O)N1c1ccccc1 | 70.2 |
| O=c1[nH]c(=O)n(Cc2ccc(F)cc2)c(O)c1/C=C1/C=CC=N1 | 32 |
| C/C(NCc1ccccc1)=C(\C#N)C(=O)NCc1ccccc1 | -2.4 |
| COC(=O)C1=NN(C(=O)c2ccccc2)C(O)(C(C)(C)C)C1 (configuration not stated) | -3.6 |
| O=C(Nc1cccc(Br)c1)c1ccc([N+](=O)[O-])cc1 | 12.7 |
| CC1=C(C(=O)OC(C)C)C(c2ccc(F)cc2)NC(=O)N1 (configuration not stated) | 6.9 |
| CC(=O)C12CCCCC1CC1C3CC(C)[C@@]4(O)CC(O)CCC4(C)C3CCC12C (some centres not stated) | 0 |
| COc1ccc(C(=O)Nc2cc3nn(-c4ccc(OC)cc4)nc3cc2C)cc1 | 2.2 |
| N#C/C(=C\c1ccc(-c2ccc3c(c2)COC3=O)o1)c1nc2ccccc2[nH]1 | 58.6 |
| Cn1c(/C=C/c2c[nH]c3ccccc23)nc2ccccc2c1=O | 108 |
| COc1ccc(C2=C/C(=C\c3ccc(OC(C)=O)cc3)C(=O)O2)cc1 | 110 |
| O=C(NNC(=O)c1cc([N+](=O)[O-])ccc1Cl)c1ccc([N+](=O)[O-])cc1 | -4.8 |

| SMILES | displacement [%] |
| --- | --- |
| CC(C)C(=O)Nc1ccc(I)cc1Cl | 11.1 |
| CCOC(=O)C1=C(O)/C(=C/c2ccc(F)cc2)SC1=Nc1ccc([N+](=O)[O-])cc1 | 59.1 |
| O=C(CSc1nc(-c2ccccc2)c(-c2ccccc2)o1)Nc1nccs1 | 106 |
| O=C1CC(N2CCN(Cc3ccccc3)CC2)C(=O)N1c1ccc(Cl)c(Cl)c1 (configuration not stated) | 1.7 |
| CCc1ccc(N2C(=O)NC(=O)/C(=C\c3ccc(OCC(=O)O)c(OC)c3)C2=O)cc1 | 9.9 |
| COc1ccc(-c2cc(-c3ccc(Br)cc3)nc(N)c2C#N)cc1 | 70.6 |
| Cc1ccc(-n2cc(C=C3C(=O)NC(=O)NC3=O)cn2)cc1C | 110 |
| COc1ccc(C=C2C(=O)N(c3ccccc3)C(=S)N(c3ccccc3)C2=O)c(OC)c1 | 10.9 |
| O=C(N/N=C/c1ccc(Br)c([N+](=O)[O-])c1)c1cccs1 | 113 |
| Nc1sc(=S)nc2sc3c(c12)CCN(Cc1ccccc1)C3 | 74 |
| Cc1cc(NCCCCO)n2c(nc3ccccc32)c1C#N | 25.9 |
| O=C(NC(=S)Nc1ccc(-c2nc3ncccc3o2)cc1)c1ccco1 | 112 |
| COc1ccc(Br)cc1/C=C/C(=O)Nc1cccc(-c2nc3ncccc3o2)c1C | 95.3 |
| COC(=O)c1ccccc1-c1ccc(/C=C2/SC(=S)N(c3ccccc3)C2=O)o1 | 70 |
| Cc1ccc(C(=O)/C=C2\C(=O)Nc3ccccc32)cc1 | 6.7 |
| O=C(/C=C\Nc1ccc2c(c1)OCO2)c1ccc(F)cc1 | -2.4 |
| O=C(Nc1ccc(Cl)cc1)Nc1ccc([N+](=O)[O-])cc1Br | 3.9 |
| Clc1ccc2nc(N/N=C/c3ccc4ncccc4c3)nc(-c3ccccc3)c2c1 | -2.6 |
| CC(=O)OC(c1c(F)c(F)c(F)c(F)c1F)c1c(F)c(F)c(F)c(F)c1F | 3 |
